# Laboratory results from PubChem BioAssay AID1159580 (chemical genetic matrix, 2015).
# Screen size: about 5,500 compounds; about 2,000 (36%) were called active. Another 18% or so got no clear call; they are omitted. The list shows a part of the results. Unmarked numbers belong to inactive results. Rule as the data show it: active = normalized growth mostly below about 0.91 (no sharp cut-off); inconclusive = no clear call, values can overlap the other calls; inactive = mostly above about 0.92.
# Assay: chemical genetic growth profiling, strain panel (AID 1159580);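 also: tested at 20 µM; growth read once vehicle control cultures reached saturation at 30 °C; 1 = growth at the plate median or of vehicle wells; lower values mean less growth of the strain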
# Details: growth OD
compound,measurement,setting,value
CCCc1cc(C(=O)Nc2ccc(N(CC)CC)cc2)nn1-c1ccccc1,normalized growth,"S. cerevisiae deletion strains, locus YAL013W, strain DEP1, hits give low values",0.98
same,normalized growth,"S. cerevisiae deletion strains, locus YBR229C, strain ROT2, hits give low values",0.983
same,normalized growth,"S. cerevisiae deletion strains, locus YDL101C, strain DUN1, hits give low values",0.981
same,normalized growth,"S. cerevisiae deletion strains, locus YDL134C, strain PPH21, hits give low values",0.873 (active)
same,normalized growth,"S. cerevisiae deletion strains, locus YDR150W, strain NUM1, hits give low values",0.966
same,normalized growth,"S. cerevisiae deletion strains, locus YEL061C, strain CIN8, hits give low values",0.895 (active)
same,normalized growth,"S. cerevisiae deletion strains, locus YGR078C, strain PAC10, hits give low values",0.975
same,normalized growth,"S. cerevisiae deletion strains, locus YHR030C, strain SLT2, hits give low values",0.276 (active)
same,normalized growth,"S. cerevisiae deletion strains, locus YHR087W, strain rtc3, hits give low values",0.981
same,normalized growth,"S. cerevisiae deletion strains, locus YJL187C, strain SWE1, hits give low values",0.991
same,normalized growth,"S. cerevisiae deletion strains, locus YJR043C, strain POL32, hits give low values",0.973
same,normalized growth,"S. cerevisiae deletion strains, locus YJR075W, strain HOC1, hits give low values",0.967
same,normalized growth,"S. cerevisiae deletion strains, locus YKL190W, strain CNB1, hits give low values",0.96
same,normalized growth,"S. cerevisiae deletion strains, locus YLR039C, strain RIC1, hits give low values",1
same,normalized growth,"S. cerevisiae deletion strains, locus YLR058C, strain SHM2 (second series), hits give low values",0.982
same,normalized growth,"S. cerevisiae deletion strains, locus YLR085C, strain ARP6, hits give low values",0.813
same,normalized growth,"S. cerevisiae deletion strains, locus YLR262C, strain YPT6, hits give low values",0.915
same,normalized growth,"S. cerevisiae deletion strains, locus YML094W, strain GIM5, hits give low values",0.911
same,normalized growth,"S. cerevisiae deletion strains, locus YMR219W, strain ESC1, hits give low values",0.999
same,normalized growth,"S. cerevisiae deletion strains, locus YMR263W, strain SAP30, hits give low values",0.991
same,normalized growth,"S. cerevisiae deletion strains, locus YMR307W, strain GAS1, hits give low values",0.275 (active)
same,normalized growth,"S. cerevisiae deletion strains, locus YNL153C, strain GIM3, hits give low values",0.987
same,normalized growth,"S. cerevisiae deletion strains, locus YNL298W, strain CLA4 (second series), hits give low values",0.884
same,normalized growth,"S. cerevisiae deletion strains, locus YNL322C, strain KRE1, hits give low values",0.991
same,normalized growth,"S. cerevisiae deletion strains, locus YNR030W, strain Alg12, hits give low values",0.89
same,normalized growth,"S. cerevisiae deletion strains, locus YOL006C, strain TOP1, hits give low values",0.626 (active)
same,normalized growth,"S. cerevisiae deletion strains, locus YPL055C, strain LGE1, hits give low values",0.973
same,normalized growth,"S. cerevisiae deletion strains, locus YPL241C, strain CIN2, hits give low values",0.92
same,normalized growth,"S. cerevisiae deletion strains, locus YPR135W, strain CTF4, hits give low values",0.718
same,normalized growth,"S. cerevisiae strains, strain wild type, hits give low values",0.922
